{
  "source": "PubChem BioAssay AID1440",
  "about": "(NMMLSC, 2008)",
  "note": "In all, about 220,000 compounds went through this assay and fewer than 10 were called active. Not shown: some 92% with an inconclusive outcome. The rule behind the calls is not given here. Only a sample is shown.",
  "data": [
    {"biological_target": "Guanine nucleotide-binding protein G(o) subunit alpha (Homo sapiens) + Regulator of G-protein signaling 19 (Homo sapiens) (UniProt P09471+P49795)", "sequence (P09471 whole entry, looked up)": "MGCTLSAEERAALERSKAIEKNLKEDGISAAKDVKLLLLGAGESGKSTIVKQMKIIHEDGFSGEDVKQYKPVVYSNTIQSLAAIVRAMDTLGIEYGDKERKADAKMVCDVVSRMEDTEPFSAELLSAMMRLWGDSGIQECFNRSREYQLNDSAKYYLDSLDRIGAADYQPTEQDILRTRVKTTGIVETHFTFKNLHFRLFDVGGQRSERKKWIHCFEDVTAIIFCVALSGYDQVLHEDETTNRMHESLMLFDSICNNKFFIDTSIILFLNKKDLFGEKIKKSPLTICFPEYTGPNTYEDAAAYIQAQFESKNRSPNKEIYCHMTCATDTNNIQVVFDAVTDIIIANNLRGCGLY", "sequence (P49795 whole entry, looked up)": "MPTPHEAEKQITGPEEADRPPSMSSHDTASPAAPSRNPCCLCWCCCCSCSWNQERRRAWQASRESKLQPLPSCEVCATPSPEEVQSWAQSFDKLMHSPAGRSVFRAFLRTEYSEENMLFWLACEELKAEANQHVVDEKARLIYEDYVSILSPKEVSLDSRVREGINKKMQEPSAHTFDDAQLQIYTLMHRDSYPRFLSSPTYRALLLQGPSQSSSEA", "test": "regulators of RGS19 binding to Galphao, biochemical, multiplexed bead flow cytometry (AID 1440);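 note: fluorescent Galpha o activated by aluminum fluoride binding bead-coupled RGS19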", "details": "at 10 µM", "units": {"binding response (% of control)": "%"}, "values": [
      {"compound": "CS(=O)(=O)N1CCCC(C(=O)NCCc2ccccc2)C1", "note": "(centres undefined)", "binding response (% of control)": 71.4},
      {"compound": "O=C(NC1(C(F)(F)F)C(=O)Nc2c1c(=O)[nH]c(=O)n2Cc1ccccc1)c1ccc(Cl)cc1", "note": "(centres undefined)", "binding response (% of control)": 108},
      {"compound": "COC(=O)CCN(c1ccccc1)S(=O)(=O)c1ccc(OC)cc1", "binding response (% of control)": 38.5},
      {"compound": "CNC(=O)c1c(N)sc2c1CCCCC2", "binding response (% of control)": 60.7},
      {"compound": "COC(=O)c1ccccc1NC(=S)NC(=O)COc1ccc(C(C)C)cc1", "binding response (% of control)": 284},
      {"compound": "CCNC(=S)NNC(=O)Nc1ccccc1", "binding response (% of control)": 89.6},
      {"compound": "COC(=O)c1cn(NC(=O)C2COc3ccccc3O2)c(=O)c2ccccc12", "note": "(centres undefined)", "binding response (% of control)": 40.7},
      {"compound": "O=C(COc1ccc2ccccc2c1)Nc1cccc2cccnc12", "binding response (% of control)": 110},
      {"compound": "COc1ccc(NC(=O)CCNS(=O)(=O)c2ccc(Br)s2)cc1", "binding response (% of control)": 110},
      {"compound": "Cc1ccc(S(=O)(=O)N2CC3(C)CN(S(=O)(=O)c4ccc(C)cc4)CC(C)(C2)C3=O)cc1", "binding response (% of control)": 103},
      {"compound": "Cc1cc(C)nc(SCC(=O)Nc2ncc3c(n2)CC(C)(C)CC3=O)n1", "binding response (% of control)": 62.4},
      {"compound": "Cc1cc(NC(=O)Cn2c(=O)c3c(ncn3CCC(C)C)n(Cc3ccccc3)c2=O)no1", "binding response (% of control)": 106},
      {"compound": "O=c1c(Cc2ccc(Cl)cc2Cl)c(O)ccn1Cc1ccc(Cl)cc1", "binding response (% of control)": 97.7},
      {"compound": "CCOc1c2ccc(C(=O)NCc3ccc(OC)cc3)cc2nn1CCOC", "binding response (% of control)": 92.2},
      {"compound": "O=C(Nc1cccnc1)C1CCCN1S(=O)(=O)c1ccc(Cl)c(Cl)c1", "note": "(centres undefined)", "binding response (% of control)": 114},
      {"compound": "COc1ccccc1CNc1ccc(C(=O)O)cc1", "binding response (% of control)": 121},
      {"compound": "COc1ccc(OC)c(C2C(C#N)=C(N)Oc3c2c(C)nn3-c2cccc(Cl)c2)c1", "note": "(centres undefined)", "binding response (% of control)": 96.4},
      {"compound": "Cc1ccc2c(CN3CCN(CCO)CC3)cc(=O)oc2c1C", "binding response (% of control)": 111},
      {"compound": "CCN1CCCC1CNC(=O)C(NC(=O)C1CCC(C)CC1)C(C)C", "note": "(centres undefined)", "binding response (% of control)": 107},
      {"compound": "O=C(CN1C(=O)S/C(=C/c2cccs2)C1=O)N1CCOCC1", "binding response (% of control)": 99.9},
      {"compound": "CCOCCCNC(=O)C(c1ccc(Cl)cc1)N(Cc1cccs1)C(=O)CNC(C)=O", "note": "(centres undefined)", "binding response (% of control)": 90},
      {"compound": "Cc1ccc(-c2cnc(N)n2C)cc1C", "binding response (% of control)": 94.5},
      {"compound": "CCc1ccc(OC)c(S(=O)(=O)NCCOc2ccccc2)c1", "binding response (% of control)": 41.2},
      {"compound": "Fc1ccc(CNC(=S)Nc2ccccc2Cl)cc1", "binding response (% of control)": -28},
      {"compound": "COC(=O)CCC(=O)Nc1cccc(C(=O)Nc2cccc(Cl)c2)c1", "binding response (% of control)": 100},
      {"compound": "Cc1ccc(NC(=O)c2cc(-n3cnnc3)ccc2Cl)cc1", "binding response (% of control)": 100},
      {"compound": "CC1(C)CC(=O)C(C(=S)Nc2ccccc2)=C(NCCN2CCOCC2)C1", "binding response (% of control)": 118},
      {"compound": "Cc1ccc(Cn2ncn3c(cc4ccccc43)c2=O)cc1", "binding response (% of control)": 87.2},
      {"compound": "O=C(NCc1ccco1)C1CCN(S(=O)(=O)N2CCC3(CC2)OCCO3)CC1", "binding response (% of control)": 45.9},
      {"compound": "CCOc1ccc(C2NC(=O)c3sc(=S)n(-c4ccccc4)c3N2)cc1", "note": "(centres undefined)", "binding response (% of control)": 87.5},
      {"compound": "Cc1ccccc1-n1nc(C)c2cc(C(=O)N3CCN(S(=O)(=O)c4ccc(Cl)cc4)CC3)sc21", "binding response (% of control)": 94.8},
      {"compound": "O=C(Nc1cccc(C(F)(F)F)c1)c1cc2c(s1)-c1ccccc1OC2", "binding response (% of control)": 119},
      {"compound": "COc1ccc2cnnc(SCC(=O)Nc3ccccc3)c2c1OC", "binding response (% of control)": 118},
      {"compound": "CCCCN(CC(=O)Nc1c(C)cccc1CC)C(=O)SCC", "binding response (% of control)": 101},
      {"compound": "Cc1ccc(C)c(Cn2nnc3c(=O)[nH]c(C4CCCN(C(=O)C5CCCCC5)C4)nc32)c1", "note": "(centres undefined)", "binding response (% of control)": 109},
      {"compound": "COC(=O)c1cc(OC)c(OC)cc1NC(=O)CCC1CCCC1", "binding response (% of control)": 107},
      {"compound": "COc1ccc(CC(=O)OCc2cc3ccccc3[nH]c2=O)cc1", "binding response (% of control)": 90.7},
      {"compound": "Cc1cc(NC(=O)c2cnn3c(C(F)(F)F)cc(-c4ccccc4)nc23)no1", "binding response (% of control)": 103},
      {"compound": "O=C(CN1C(=O)C2C3C=CC(C3)C2C1=O)Nc1cccc2c1CCCC2", "note": "(centres undefined)", "binding response (% of control)": 187},
      {"compound": "Nc1c2c(nc3ccn(Cc4ccccc4)c(=O)c13)CCC2", "binding response (% of control)": 72.4},
      {"compound": "COC(=O)CSc1nnnn1-c1cccc2ccccc12", "binding response (% of control)": 106},
      {"compound": "CN(CCCC(=O)NCc1ccco1)S(=O)(=O)c1ccccc1", "binding response (% of control)": 98.9},
      {"compound": "Fc1ccccc1OCCSc1nnnn1-c1ccccc1", "binding response (% of control)": 25.6},
      {"compound": "O=C(c1ccco1)N1CCC(c2nc(-c3ccc(F)cc3)no2)CC1", "binding response (% of control)": 75.6},
      {"compound": "COc1ccc(-c2nc(-c3cccs3)c(-c3cccs3)[nH]2)cc1O", "binding response (% of control)": 102},
      {"compound": "Cc1cccc(NC(=S)NC2CC3CCC(C2)N3Cc2ccco2)c1", "note": "(centres undefined)", "binding response (% of control)": 113},
      {"compound": "CC(NC(=O)Nc1ccc(F)cc1F)c1ccncc1", "note": "(centres undefined)", "binding response (% of control)": 70.2},
      {"compound": "CCOc1ccc(-c2c(C(=O)N/N=C/c3ccccc3)nnn2-c2nonc2N)cc1", "binding response (% of control)": 91.3},
      {"compound": "CCCN(CCC)CCOc1cc(C)ccc1C(C)C", "binding response (% of control)": 116},
      {"compound": "CC(C)C(CC(=O)NCc1ccco1)c1ccco1", "note": "(centres undefined)", "binding response (% of control)": 172},
      {"compound": "CCOc1ccc(NC(=O)CSc2nc3ccccc3c(=O)n2CCNC(C)=O)cc1", "binding response (% of control)": 97.9},
      {"compound": "O=C(NN=C1CCCCC1)c1ccccc1OCc1ccc(F)cc1", "binding response (% of control)": 118},
      {"compound": "Cc1nc2ccccc2c(=O)n1NC(=O)COc1ccccc1", "binding response (% of control)": 103},
      {"compound": "CC(C)(C)NC(=O)c1ccc2nsnc2c1", "binding response (% of control)": 141},
      {"compound": "O=C(Nc1nc(N2C(=O)c3ccccc3C2=O)n(-c2ccccc2)n1)c1ccccc1", "binding response (% of control)": -19.9},
      {"compound": "Cn1c(Cl)cnc1C(O)c1ccccc1", "note": "(centres undefined)", "binding response (% of control)": 105},
      {"compound": "Cc1c(Br)c(C(F)(F)F)nn1CC(=O)N1CCCC1", "binding response (% of control)": 99.7},
      {"compound": "CCOC(=O)c1[nH]nc(-c2cc(CC)c(O)cc2O)c1-c1cscn1", "binding response (% of control)": 56.9},
      {"compound": "CC(=O)N(c1ccc(C(C)C)cc1)C1C=CS(=O)(=O)C1", "note": "(centres undefined)", "binding response (% of control)": 103},
      {"compound": "CCCCC(=O)Nc1nc(C)c(-c2csc(Nc3cc(Cl)ccc3OC)n2)s1", "binding response (% of control)": 148},
      {"compound": "COc1cccc(OC)c1C(=O)Nc1ccc(NC(=O)c2ccco2)cc1", "binding response (% of control)": 112},
      {"compound": "CCOC(=O)C1=C(c2ccccc2)NC(=O)NC1c1ccc(OCC#N)c(OC)c1", "note": "(centres undefined)", "binding response (% of control)": 119},
      {"compound": "CCOC(=O)C1Cn2c(nc3c(c2=O)C2(CCCC2)Cc2ccccc2-3)S1", "note": "(centres undefined)", "binding response (% of control)": 102},
      {"compound": "CCOC(=O)N1CCC(NC(=O)CCCN2C(=O)CSc3ncccc32)CC1", "binding response (% of control)": 353}
    ]}
  ]
}
